Experimental data taken from PubChem BioAssay (Tox21).
Results filed as inconclusive are left out. Where a call stands in place of a potency, no number is given. The source made the active and inactive calls. Calls follow the shape of the full dose curve.

Molecular target: Beta-2 adrenergic receptor (Homo sapiens) (UniProt P07550)
Test: Adrenergic beta2 receptor (ADRB2) small molecule agonists, cell-based qHTS assay (AID 1963593)
Method in brief: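 CHO cells stably over-expressing ADRB2 were plated overnight at 37C, then dosed with compounds plus a stimulation mix containing 100uM IBMX and 25uM Ro-20-1724 for 0.5hr at room temperature. cAMP was measured by HTRF competition, 1hr.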
Potency is read from the fitted curve at half-maximal effect.

Beta-2 adrenergic receptor (Homo sapiens), sequence (P07550 whole entry, looked up): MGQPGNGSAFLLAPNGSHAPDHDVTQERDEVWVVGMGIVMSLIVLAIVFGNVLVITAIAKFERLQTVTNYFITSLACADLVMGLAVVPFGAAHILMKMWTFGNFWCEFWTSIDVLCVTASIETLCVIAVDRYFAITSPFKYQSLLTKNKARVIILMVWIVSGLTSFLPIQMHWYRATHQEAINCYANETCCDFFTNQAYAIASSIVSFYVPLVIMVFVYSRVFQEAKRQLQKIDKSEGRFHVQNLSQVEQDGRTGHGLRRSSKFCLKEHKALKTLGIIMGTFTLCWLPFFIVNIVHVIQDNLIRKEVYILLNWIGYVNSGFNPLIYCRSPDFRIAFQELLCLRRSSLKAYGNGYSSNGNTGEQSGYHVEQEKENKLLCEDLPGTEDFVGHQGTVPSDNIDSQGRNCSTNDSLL

SMILES | Potency
CC(CC(C(N)=O)(c1ccccc1)c1ccccc1)N(C)C (stereo not drawn) | inactive
COc1ccc2c(c1OC)C(=O)O[C@H]2[C@@H]1c2cc3c(cc2CCN1C)OCO3 | inactive
CCC[N+](CCC)(CCC)CCC | inactive
N#CSCc1ccccc1 | inactive
C[N+]1(C)[C@@H]2CC[C@H]1CC(OC(=O)C(CO)c1ccccc1)C2 (stereo partly drawn) | inactive
ClP(Cl)(Cl)(Cl)Cl | inactive
N#C/C=C/c1ccccc1 | inactive
O=C(O)c1cc(I)cc(I)c1I | inactive
OC(c1ccccc1)(c1ccccc1)C1CCNCC1 | inactive
CC1(c2ccc(Oc3ccccc3)cc2)OC(=O)N(Nc2ccccc2)C1=O (stereo not drawn) | inactive
C[C@@H]1CC2=CC(=O)CC[C@@H]2[C@H]2CC[C@@]3(C)[C@@H](CC[C@]3(C)O)[C@@H]21 | inactive
CC/C(=N\OC/C=C/Cl)C1=C(O)CC(C2CCOCC2)CC1=O (stereo not drawn) | inactive
CCN(CC)c1c([N+](=O)[O-])cc(C(F)(F)F)c(N)c1[N+](=O)[O-] | inactive
CC(=O)CCc1ccc2c(c1)OCO2 | inactive
O=C=Nc1ccc(Cl)cc1 | inactive
CO/C=C(/C(=O)OC)c1ccccc1COc1cccc(C(F)(F)F)n1 | inactive
N[C@@H]1C[C@H]1c1ccccc1 | inactive
Nc1ccc(Cl)cc1C(=O)c1ccccc1F | inactive
O=C(O)CCCCCCNC1c2ccccc2CCc2ccccc21 | inactive
CCOP(=O)(OCC)O/C(=C/Cl)c1ccc(Cl)cc1Cl | inactive
COP(=O)(OC)O/C(=C\Cl)c1cc(Cl)c(Cl)cc1Cl | inactive
O=C(Nc1ccc2[nH]ccc2c1)c1cc2cc(F)ccc2n1Cc1cccc(F)c1 | inactive
CCCCC(CC)COC(=O)OOC(C)(C)C (stereo not drawn) | inactive
C#CC1(O)CCCCC1 | inactive

SMILES | Potency
Cc1cccc2sc3nncn3c12 | inactive
ClC(Cl)C(Cl)Cl | inactive
CNP(=O)(OC)Oc1ccc(C(C)(C)C)cc1Cl (stereo not drawn) | inactive
CC1(C)[C@H](C=C(Cl)Cl)[C@@H]1C(=O)O[C@@H](C#N)c1cccc(Oc2ccccc2)c1 | inactive
O=C(CBr)Nc1ccc(Cl)cc1C(=O)c1ccccc1F | inactive
COC(=O)N(C(=O)N1COC2(C(=O)OC)Cc3cc(Cl)ccc3C2=N1)c1ccc(OC(F)(F)F)cc1 (stereo not drawn) | inactive
CNCC(=O)c1ccc(O)c(O)c1 | 531 nM (active)
CCCC[N+]1(C)[C@@H]2CC(OC(=O)[C@H](CO)c3ccccc3)C[C@H]1[C@@H]1O[C@@H]12 (stereo partly drawn) | inactive
CC[C@H](C)[C@H]1O[C@]2(C=C[C@@H]1C)C[C@@H]1C[C@@H](C/C=C(\C)[C@@H](O[C@H]3C[C@H](OC)[C@@H](O[C@H]4C[C@H](OC)[C@@H](O)[C@H](C)O4)[C@H](C)O3)[C@@H](C)/C=C/C=C3\CO[C@@H]4[C@H](O)C(C)=C[C@@H](C(=O)O1)[C@]34O)O2 | inactive
c1ccc2c(c1)[nH]c1cnccc12 | inactive
C[C@]12CC[C@H]3[C@@H](CCC4=CC(=O)CC[C@@]43C)[C@@H]1CC[C@@H]2C(=O)O | inactive
c1ccc2cc3c(cc2c1)-c1cccc2cccc-3c12 | inactive
COC(=O)N(OC)c1ccccc1COc1ccn(-c2ccc(Cl)cc2)n1 | inactive
O=C(OC1CCCCC1)c1ccccc1C(=O)OC1CCCCC1 | inactive
CC(Cc1ccc2c(c1)OCO2)NO (stereo not drawn) | inactive
C[C@H](CN1CCOCC1)C(C(=O)N1CCCC1)(c1ccccc1)c1ccccc1 | inactive
CCCCCCCCP(=O)(O)O | inactive
CCC(=O)C(CCN(C)C)(c1ccccc1)c1ccccc1 | inactive
COc1ccc([N+](=O)[O-])cc1O | inactive
OC(Cn1cncn1)(c1ccc(F)cc1)c1ccccc1F (stereo not drawn) | inactive
Oc1ccccc1Br | inactive
CC1N=C(N)OC1c1ccccc1 (stereo not drawn) | inactive
CN1C(=S)CN=C(c2ccccc2)c2cc(Cl)ccc21 | inactive
BrCCCCBr | inactive
